Assay outcomes as filed in PubChem BioAssay.
Compounds with a hit are over-represented: about 11% of the library has one in this group of screens.
3T3 cytotox = NIH 3T3 cell cytotoxicity. NIH 3T3 viability, CellTiter-Glo ATP luminescence, 48-72 h. Potency, µM (highest dose often 96.7 µM), for inactives: top-dose activity change, negative = cytotoxicity, most hits filed as inhibitors. actives 4.3% (n = 94,000). AID 1345082; also: nearly all actives have a fitted effect of over 55% in size
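Mouse fibroblast NIH 3T3 cells, 400 per well, received compound via pintool and were incubated for 48 or 72 hr prior to CellTiter-Glo ATP luminescence measurement.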
Luciferase inh = inhibitors of firefly (Photinus pyralis) luciferase. P08659. purified P. pyralis luciferase, luminescence, biochemical. Potency, µM (top dose mostly 115 µM), hits mostly inhibitors. actives 2.5% (n = 76,000). AID 1347043; also: nearly all actives have a fitted effect of over 65% in size
Target sequence (P08659 whole entry, looked up): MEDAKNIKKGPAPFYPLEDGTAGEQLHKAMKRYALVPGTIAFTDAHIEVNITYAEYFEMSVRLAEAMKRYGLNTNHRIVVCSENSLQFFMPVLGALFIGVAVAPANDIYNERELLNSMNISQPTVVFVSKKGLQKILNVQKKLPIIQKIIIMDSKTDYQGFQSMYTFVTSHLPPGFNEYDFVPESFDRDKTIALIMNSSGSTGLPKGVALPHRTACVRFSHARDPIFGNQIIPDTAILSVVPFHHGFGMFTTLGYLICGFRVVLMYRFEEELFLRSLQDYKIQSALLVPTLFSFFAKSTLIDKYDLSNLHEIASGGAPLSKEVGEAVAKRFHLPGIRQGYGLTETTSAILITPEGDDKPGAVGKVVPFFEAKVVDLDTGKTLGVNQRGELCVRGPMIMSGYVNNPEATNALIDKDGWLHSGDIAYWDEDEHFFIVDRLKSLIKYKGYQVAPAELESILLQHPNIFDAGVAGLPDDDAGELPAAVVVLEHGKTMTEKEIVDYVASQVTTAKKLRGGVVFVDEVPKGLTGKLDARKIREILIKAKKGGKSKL
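Luminescence read by CCD imaging after purified firefly luciferase (10nM final) was added to substrate buffer holding 10uM D-luciferin and 10uM ATP, pH 7.5, pre-dosed with compound.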
HEK cytotox = HEK 293 cell cytotoxicity; HEK 293 viability, ATP luminescence (CellTiter-Glo), 48-72 h; Potency, µM (series often up to 115 µM), for inactives: at the highest dose activity change, negative = cytotoxicity, most hits filed as inhibitors; actives 6.6% (n = 94,000); AID 1345083; also: nearly all actives have a fitted effect of over 60% in size
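Cytotoxicity was scored by loss of ATP-coupled luminescence (CellTiter-Glo) in HEK 293 cells. Compound treatment ran 48 or 72 hr at 37 degree Celsius, 5% CO2, 95% humidity.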
hNpr1 antagonist = antagonists of human natriuretic peptide receptor Npr1; AID 1347048; HEK293 hNpr1 GloSensor cGMP, ANP-stimulated luminescence; P16066; Potency, µM (series often up to 46.3 µM), for inactives: at the highest dose activity change, negative = inhibition, usual class: inhibitors; actives 1.6% (n = 76,000); calls by dose curve; also: nearly all actives have a fitted effect of over 60% in size
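HEK293 cells stably expressing human Npr1 and cGMP GloSensor pGS-40F, loaded 2 h with 2% GloSensor reagent, given compound 30 min at room temperature. Luminescence read before and 20 min after 0.1 nM hNppA.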
* hit, by the source's call; i = inactive; ? = inconclusive; / = no result shown; [ ] = another dose, or the depositor's remark. Unless noted, calls follow the shape of the dose curve; as a rule, active = well fitted curve in the direction sought with a large enough effect; inconclusive = small, poorly fitted or top-dose-only effect, or another doubt; inactive = no such curve, though single readings can be large; an effect the other way counts as inactive or inconclusive. % is scaled to controls: 0 for no effect and ±100 for the full control effect; potency is read from the fitted curve at half-maximal effect.

SMILES	3T3 cytotox	Luciferase inh	HEK cytotox	hNpr1 antagonist
CCOC(=O)C1c2c(OC)ccc3c2C(=CC(C)(C)CO3)CN1Cc1ccccc1 (stereo not drawn)	?	/	44.7µM*	/
Cc1nc(C(=O)Nc2nn(Cc3ccccc3)c3cc(OC(C)C)ccc23)c(C)o1	?	i	?	7.1%
CC1=C[C@@H](CO)[C@H](C(C)C)C[C@H]1Cc1nnc(-c2ccncc2)o1	-25.0%[174 µM]	i	100µM*	-15.3%[70.6 µM]
COCCN1CCC2(C1)CN(C)c1ccc(C(=O)NCC3CC3)cc12 (stereo not drawn)	?	i	-27.5%[172 µM]	0.5%[70.6 µM]
Cc1nc2c(c(N3CCC(O)(CN4CCCC4)CC3)n1)CCNCC2	1.8%	i	i	2.2%
Cc1csc(NC(=O)c2ccc3c(c2)OCCN(CCC(F)(F)F)C3)n1	?	?	79.4µM*	-9.2%[70.6 µM]
Cc1nn2c(c1-c1ccccc1C(C)C)N(C(=O)c1ccnn1C)CCC2	?	i	?	-7.3%[70.6 µM]
CCc1cccc2c(C(CC(=O)N3CCCC3)c3cccc([N+](=O)[O-])c3)c[nH]c12 (stereo not drawn)	28.2µM*	i	?	-12.7%
Cc1ccc(CNC(=O)Cn2c(N3CCc4ccccc4C3)nc(C)cc2=O)cc1	?	i	?	?
COc1ccc(-c2cc3c(=O)n(CCNC(=O)c4cccc5[nH]ccc45)ccn3n2)cc1	?	6.31µM*	31.6µM*	-22.2%
O=C(C[C@@H]1CCNC[C@@H]1Cc1cc(COc2ccccc2)on1)N1CCN(c2ccc(F)cc2)CC1	25.1µM*	i	22.4µM*	-15.9%
CCOC(=O)[C@H]1C[C@]2(CCCCN(C)C2=O)N(C(=O)Cc2ccc(F)cc2)[C@H]1c1ccco1	?	/	-14.3%	/
COc1cc(CN2C[C@@H](CO)[C@H](NC(=O)c3ccccc3)C2)ccc1F	?	i	?	-11.4%
O=[S+]1([O-])NC2(CCN(Cc3ccccc3C(F)(F)F)C2)CNc2ccccc21 (stereo not drawn)	?	i	39.8µM*	-3.1%
O=[S+]([O-])(NC1CCN(Cc2cccc(-c3cccs3)c2)CC1)c1cccc(C(F)(F)F)c1	8.91µM*	/	?	/
COc1ccc(-c2nc(C(C)C)nc3c2CCN(C(=O)Nc2ccccc2)CC3)cc1	?	i	?	4.8%
CN(C)c1cccc(NC(=O)Cc2c[nH]c3ncc(-c4cnn(C)c4)cc23)c1	31.6µM*	i	70.8µM*	-22.8%[70.6 µM]
COc1ccc(C(=O)Nc2ccc([C@H]3OCC(=O)N[C@@H]3CO)cc2)cc1	-6.0%[138 µM]	?	0.8%[172 µM]	0.9%[70.6 µM]
CC1(c2ccccc2)N(Cc2ccccc2)C(=O)OC12CCN(C(=O)c1cccc(O)c1)CC2 (stereo not drawn)	?	i	79.4µM*	-4.9%
COCCN1Cc2nc(Nc3ccccc3F)ccc2OCC1=O	-16.3%[138 µM]	i	?	1.6%[70.6 µM]
O=C(Nc1cnc(-c2cccnc2)nc1)C1CCCC1	-6.0%	31.6µM*	4.4%	-11.4%
CCc1nc2c(c(-c3ccc(Cl)cc3)n1)CN(C(=O)CCl)CC2	22.4µM*	i	?	-15.6%
COc1ccc(C(=O)N2CCC3(CC2)OC(=O)N(Cc2ccccc2F)C3(C)c2ccccc2)cn1 (stereo not drawn)	?	i	?	-3.9%
Cc1noc2c(NC(C)C)cc(-c3ccccc3)nc12	?	i	?	0.8%[70.6 µM]
Cc1ccc([S+](=O)([O-])NC2CCN(c3nccc(Nc4ccccc4F)n3)CC2)cc1	39.8µM*	/	28.2µM*	/
COc1ccc(Nc2cc3c(cn2)CN(CCc2ccccc2)CCN3)cc1OC	25.1µM*	i	50.1µM*	-5.0%[70.6 µM]
Cc1ccc(OCCC2CCN(C(=O)Cc3c[nH]c4ccccc34)C2)cc1 (stereo not drawn)	?	i	35.5µM*	?
O=C(Nc1ccc2c(N3CCCC3)ncnc2c1)c1ccc(Br)cc1	?	?	?	-25.8%
Cc1nn(C)c(C)c1S(=O)(=O)N1CCC2(CC1)c1[nH]c3ccccc3c1CCN2C	-17.6%	i	89.1µM*	2.6%
